# High-throughput results: PubChem, several laboratories
# In the library only some 2.9% were active in any assay of this set; here they are far more common.
# FAS TE block: FAS thioesterase domain inhibitors, primary screen, biochemical, fluorescence intensity, uHTS | recombinant FAS-TE, OMFH fluorogenic substrate, fluorescence endpoint | inhibition, % at 15 µM | hit rate 0.67% among 360,000 | AID 602261, 2012;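 active = compounds whose normalised, plate-corrected inhibition of enzyme fluorescence in the single-dose primary screen is 50% or more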;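 also: 0% = DMSO with enzyme and 100% = substrate without enzyme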
# KLK7 zymogen act: proKLK7 zymogen activators, primary screen, biochemical, fluorescence intensity | hit rate 0.9% among 370,000 | activation, % at 7 µM | purified proKLK7, EDANS-DABCYL substrate fluorescence; 100% is mature enzyme control, 0% vehicle | Kallikrein-7 (Homo sapiens), P49862;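 active = activation above the mean of all tested compounds plus 3 SD, computed per campaign excluding outliers beyond control limits, cut at about 13% in these data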
# Target sequence (P49862 whole entry, looked up): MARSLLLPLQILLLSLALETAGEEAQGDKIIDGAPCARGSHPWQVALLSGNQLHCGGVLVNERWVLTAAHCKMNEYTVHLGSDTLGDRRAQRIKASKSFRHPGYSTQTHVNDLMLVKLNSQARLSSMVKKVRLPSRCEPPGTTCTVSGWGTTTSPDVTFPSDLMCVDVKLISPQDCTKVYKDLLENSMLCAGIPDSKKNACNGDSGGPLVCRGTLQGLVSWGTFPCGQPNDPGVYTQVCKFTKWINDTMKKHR
# FXN GAA850 act: FXN promoter activators, primary screen, cell-based, luciferase luminescence, HEK293 lucGAA850 | HEK293 lucGAA850 FXN promoter luciferase reporter, 24 h; percent of 10 µM SAHA response | activation, % at 6 µM | hit rate 0.56% among 360,000 | AID 540364, 2011;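 active = activation above the average of all compounds screened plus 3 SD, cutoff fixed separately per campaign, cut at about 7.5% in these data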;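 also: 0% = DMSO wells and 100% = 10 µM SAHA wells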
# SMARCA2 act: SMARCA2 (BRM) function activators, primary screen, cell-based, luminescence, high throughput. MG213 cells, MMTV-luciferase reporter, dexamethasone, overnight. activation, % at 9.1 µM. hit rate 1% among 370,000; in the data active = activation above about 7.8%;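 also: 0% = vehicle wells and 100% = reference activator wells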
# SMARCA2 act conf: SMARCA2 (BRM) function activators, confirmation, cell-based, luminescence, triplicate. hit rate 30% among 3,500. MG213 cells, MMTV-luciferase with dexamethasone, overnight; MG213 cells expressing E1A, Rb sequestered; DMSO wells 0%, reference activator 100%. activation, % at 9.1 µM. shares compounds with SMARCA2 act. AID 652260, 2013;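 active = activation above its plate's cutoff, the mean activation of tested wells plus 3 SD, cut at about 7.9% in these data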
# GAL4-VP16 Luc: GAL4-VP16 luciferase reporter activation, counter-screen for SMARCA2 (BRM) activator project, cell-based, pG5luc, luminescence, high throughput; shares compounds with SMARCA2 act; HEK293 GAL4-VP16 pG5luc reporter; scaled: DMSO wells 0%, SAHA wells 100%; activation, % at 9.1 µM; hit rate 41% among 3,500; AID 686939, 2013;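 active = activation above the solvent-only control well mean plus 3 SD, averaged across control plates, cut at about 5.2% in these data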
# * marks the source's active call; other numbers are inactive results; · = not tested or not shown.
SMILES,FAS TE block,KLK7 zymogen act,FXN GAA850 act,SMARCA2 act,SMARCA2 act conf,GAL4-VP16 Luc
CC(C)CC1NC(=O)N(CC(=O)Nc2cccc(Br)c2)C1=O (stereo unspecified),4.5,-0.3,2.4,9.6*,1.1,1.3
COc1ccc(C(=O)Nc2cc(Cl)ccc2OC(=O)c2ccc(OC)cc2)cc1,13.1,·,5.9,·,·,·
O=C1CC(c2ccccc2)CC(O)=C1C=NCCCN1CCOCC1 (stereo unspecified),-8.1,0.4,-0.6,1.9,·,·
COC(=O)CNC(=O)COC(=O)c1ccc(OC)c([N+](=O)[O-])c1,-2.8,0.8,0.4,9.1*,-0.7,-0.7
NC(=O)c1sc2nc3c(cc2c1N)CCCCCC3,-0.7,-0.1,1.5,11.1*,0.3,2.5
COc1cccc(-c2cnc3c(NC=O)cc(-c4cccc(C(=O)N(C)C)c4)cn23)c1,6.7,0.5,2.4,12.3*,7.3,4.9
CC1CCN(C(=O)CN(c2ccc3c(c2)OCO3)S(C)(=O)=O)CC1,-3.5,0.6,0.3,2.8,·,·
COc1ccc(OC)c2sc(N(CCN(C)C)C(=O)/C=C/c3cccs3)nc12,-2.8,-7.9,-0.2,14.6*,16.6*,-0.1
CN(C)CCNC(=O)c1cccc(-c2cc(NC=O)c3ncc(-c4cccc(C(F)(F)F)c4)n3c2)c1,-13.5,-0.5,-1.2,33.6*,28.8*,1.6
CCCCc1ccc(-c2csc(/C(C#N)=C\c3ccc(C)o3)n2)cc1,18.0,-0.1,-0.4,1.9,·,·
COc1ccc(Cc2nc3ccc(C(=O)NCc4cc(C)no4)cc3o2)cc1,-2.7,-1.8,3.8,10.2*,1.9,5.7*
O=C1C2ON(c3ccccc3)C(c3cccnc3)C2C(=O)N1c1ccccc1 (stereo unspecified),0.0,-0.2,-1.1,-1.9,·,·
O=C(c1cc(-c2ccc(Br)cc2)on1)N1CCCCCC1,3.1,-0.6,3.4,9.4*,3.7,5.7*
CC(C)n1nnnc1C1c2ccccc2C(=O)N1CCc1ccccc1F (stereo unspecified),-3.9,-0.2,·,8.8*,5.0,7.4*
COc1cccc(C2C=C(c3ccc(OC)cc3OC)Nc3nnnn32)c1 (stereo unspecified),3.8,·,-4.4,·,·,·
C=CCc1cc(Cl)ccc1OCCNCCCOC,-10.8,-0.1,-0.9,11.1*,-1.7,0.0
COC(=O)c1ccc(C(=O)OC)c(NC2=NS(=O)(=O)c3ccccc32)c1,1.8,1.3,-1.0,1.4,·,·
CCN(C(=O)CN(C)Cc1c(F)cccc1Cl)c1c(N)n(Cc2ccccc2)c(=O)[nH]c1=O,-4.0,0.1,0.9,-0.7,·,·
Cn1ccc(C(=O)NC(=S)Nc2ccc([N+](=O)[O-])cc2O)n1,3.5,0.6,0.7,2.7,·,·
Cc1ccccc1NC(=S)NC1CCCC1,-9.9,-0.3,1.5,-2.4,·,·
CC(=O)c1cccc(Nc2nc(-c3ccccc3)nc3ccccc23)c1,13.4,0.1,-0.8,-1.4,·,·
COc1ccccc1NC(=S)N(CCCN(C)C)Cc1cc2cc3c(cc2[nH]c1=O)OCO3,-2.2,2.0,0.5,8.0*,-1.1,-0.3
COc1cc(O)c2c(=O)c3c(OC)c(O)ccc3oc2c1,-0.9,1.6,5.8,9.7*,9.0*,4.5
O=C1NC(=Nc2ccccc2)S/C1=C\c1cccs1,-2.6,0.2,4.8,12.6*,15.3*,6.8*
N#Cc1cc2c(nc1SCc1ccncc1)CCC2,-1.6,1.2,4.0,11.6*,3.4,4.8
SMILES,FAS TE block,KLK7 zymogen act,FXN GAA850 act,SMARCA2 act,SMARCA2 act conf,GAL4-VP16 Luc
COc1ccccc1N1CCN(C(=O)c2cccc(S(=O)(=O)N3c4ccccc4CC3C)c2)CC1 (stereo unspecified),35.1,1.1,-5.4,3.4,·,·
COc1ccc(C=CC(=O)c2ccc(OC)c(OC)c2)cc1O,-6.9,-0.3,2.9,6.1,·,·
CCc1ccc(NC(=O)C(C)OC(=O)CC(NC(C)=O)c2ccccc2)cc1 (stereo unspecified),1.2,-1.0,-0.4,-1.8,·,·
Cc1cnc(NC(=O)C2C(=O)c3ccccc3S(=O)(=O)N2C)s1 (stereo unspecified),-4.8,0.6,1.1,-2.5,·,·
O=C1CC(c2cc(-c3ccccc3)no2)C1,-4.0,0.1,3.7,9.7*,2.7,7.5*
Cc1ccsc1C(=O)OCC(=O)Nc1cccc(S(=O)(=O)NC2=NCCCCC2)c1,0.8,0.1,0.8,0.0,·,·
Cc1ccc(NC(=O)CNC(=O)c2ccc(Oc3ccccc3)cc2)nc1,2.6,1.2,0.4,-1.9,·,·
COc1ccc2nc(-c3cccc(N)c3)[nH]c2c1,-7.5,3.0,-3.7,2.1,·,·
Cc1ccccc1C(C)(O)c1cnc(C)n1Cc1ccccc1 (stereo unspecified),-3.8,0.4,1.6,-2.2,·,·
O=C(CN1C(=O)CSC1=O)Nc1ccccc1N1CCOCC1,-5.6,0.2,-0.4,9.8*,-1.6,-0.2
CC(C)CC(NC(N)=O)C(=O)Nc1ccc2c(c1)OCO2 (stereo unspecified),-2.9,-0.7,3.5,-1.1,·,·
O=C(Cc1ccccc1F)Nc1ccc2c(c1)CCC2,5.4,-0.6,3.2,11.5*,3.9,6.6*
CN(C(=O)COC(=O)Cc1c(F)cccc1Cl)c1c(N)n(Cc2ccccc2)c(=O)[nH]c1=O,-0.3,0.3,0.4,9.4*,-2.3,2.8
CN(C)c1ccc(Cl)c(NC(N)=S)c1,-11.5,-0.1,1.1,8.2*,-1.7,-0.2
COc1ccc(C2CC(=O)c3ccccc3O2)cc1 (stereo unspecified),7.7,0.1,1.9,8.6*,7.6,3.1
O=C(COC(=O)CCOc1ccccc1)NCCC1=CCCCC1,0.2,0.4,-2.1,-1.8,·,·
CN(C)C(=O)CSc1cccc2cccnc12,-6.5,-0.2,3.9,11.6*,-12.0,2.3
Cc1ccc(NCCC(=O)c2cccs2)cc1,6.7,-0.5,6.5,11.3*,7.3,13.7*
CCOC(=O)/C=C(\C)N1N=C(c2ccccc2)CC1c1ccccc1 (stereo unspecified),2.1,0.2,6.4,8.3*,2.8,9.2*
CCCCc1nc2cc(C(=O)N3CCNC(=O)C3)ccc2o1,-4.1,-0.2,0.3,-0.5,·,·
O=c1c2ccccc2nc2c3ccccc3c(NCc3ccco3)nn12,2.5,3.0,0.9,12.6*,10.1*,0.6
O=C(NN=Cc1ccc2c(c1)OCO2)c1ccccc1,-5.4,0.0,3.3,11.4*,8.7*,8.4*
